# Source: publication PMC11062922 (Nature Chemical Biology, 2023)
# Read-outs that look alike come from different tables or passages of the source.
# How the values were obtained:
# Parameters in all cases: species or system human, MV4-11 + K-562 + COLO205 + SK-N-BE2 + OVCAR-8
# CLK1 = details: read-out: apparent Kd, n = 1
# CLK2 = details: read-out: apparent Kd, n = 1
# CLK4 = details: read-out: apparent Kd, n = 1
# DYRK1A = details: read-out: apparent Kd; compound concentrations: 100 nM and 1000 nM (sheet 'Samples'), CATDS: 7.2131324717133599E-2; n = 1
# GAK = details: read-out: apparent Kd, n = 1
# JAK1 = details: read-out: apparent Kd; compound concentrations: 100 nM and 1000 nM (sheet 'Samples'), CATDS: 8.1370183106340005E-2; n = 1
# PI4KB = details: read-out: apparent Kd; compound concentrations: 100 nM and 1000 nM (sheet 'Samples'), CATDS: 0.120056979351962; n = 1
# PIK3C2B = details: read-out: apparent Kd; compound concentrations: 100 nM and 1000 nM (sheet 'Samples'), CATDS: 8.8068304969215402E-2; n = 1
# TNIK = details: read-out: apparent Kd; compound concentrations: 100 nM and 1000 nM (sheet 'Samples'), CATDS: 8.7825927191877803E-2; n = 1
# CIT = details: read-out: apparent Kd; compound concentrations:100 nM and 1000 nM (sheet 'Samples'); n = 1
# CSNK1A1 = details: read-out: apparent Kd; compound concentrations:100 nM and 1000 nM (sheet 'Samples'); n = 1
# CSNK1D = details: read-out: apparent Kd; compound concentrations:100 nM and 1000 nM (sheet 'Samples'); n = 1
# CSNK1E = details: read-out: apparent Kd; compound concentrations:100 nM and 1000 nM (sheet 'Samples'); n = 1
# MAPK14 = details: read-out: apparent Kd; compound concentrations: 100 nM and 1000 nM (sheet 'Samples'), CATDS: 6.0932890746218903E-2; n = 1
# MAPK9 = details: read-out: apparent Kd; compound concentrations:100 nM and 1000 nM (sheet 'Samples'); n = 1
# MAPKAPK2 = details: read-out: apparent Kd; compound concentrations:100 nM and 1000 nM (sheet 'Samples'); n = 1
# PIK3CD = details: read-out: apparent Kd; compound concentrations:100 nM and 1000 nM (sheet 'Samples'); n = 1
# PKN3 = details: read-out: apparent Kd; compound concentrations:100 nM and 1000 nM (sheet 'Samples'); n = 1
# PRKX = details: read-out: apparent Kd; compound concentrations:100 nM and 1000 nM (sheet 'Samples'); n = 1
# PSMC3 = details: read-out: apparent Kd; compound concentrations:100 nM and 1000 nM (sheet 'Samples'); n = 1
# RIPK2 = details: read-out: apparent Kd; compound concentrations:100 nM and 1000 nM (sheet 'Samples'); n = 1
# SIK3 = details: read-out: apparent Kd; compound concentrations:100 nM and 1000 nM (sheet 'Samples'); n = 1
# TGFBR2 = details: read-out: apparent Kd; compound concentrations:100 nM and 1000 nM (sheet 'Samples'); n = 1
# CDK7 = details: read-out: apparent Kd; compound concentrations: 100 nM and 1000 nM (sheet 'Samples'), CATDS: 0.117624966951351; n = 1
# ERCC2 = details: read-out: apparent Kd; compound concentrations: 100 nM and 1000 nM (sheet 'Samples'), CATDS: 0.117960560736162; n = 1
# FER = details: read-out: apparent Kd; compound concentrations: 100 nM and 1000 nM (sheet 'Samples'), CATDS: 0.13650868273140601; n = 1
# PIK3CA = details: read-out: apparent Kd; compound concentrations: 100 nM and 1000 nM (sheet 'Samples'), CATDS: 0.31694320747902399; n = 1
# TNK1 = details: read-out: apparent Kd, n = 1
# TNK2 = details: read-out: apparent Kd; compound concentrations: 100 nM and 1000 nM (sheet 'Samples'), CATDS: 0.149039092060825; n = 1
# MAPK10 = details: read-out: apparent Kd; compound concentrations:100 nM and 1000 nM (sheet 'Samples'); n = 1
# MAPK8 = details: read-out: apparent Kd; compound concentrations:100 nM and 1000 nM (sheet 'Samples'); n = 1
# PTK2B = details: read-out: apparent Kd; compound concentrations:100 nM and 1000 nM (sheet 'Samples'); n = 1
# PTK2 = details: read-out: apparent Kd; compound concentrations:100 nM and 1000 nM (sheet 'Samples'); n = 1
# TTK = details: read-out: apparent Kd; compound concentrations:100 nM and 1000 nM (sheet 'Samples'); n = 1
# [1] = compound concentrations:100 nM and 1000 nM (sheet 'Samples')
structure (smiles),measurement,setting,value
Cl.O=C1Nc2ccc(-c3cccnc3)cc2C1=Cc1cc(Br)c(O)c(Br)c1 [GW2429374A],potency estimated from few doses,"CLK1; compound concentrations: 100 nM and 1000 nM (sheet 'Samples'), CATDS: 0.24190894696409601",75.2 nM
same,potency estimated from few doses,"CLK2; compound concentrations: 100 nM and 1000 nM (sheet 'Samples'), CATDS: 8.8411635671529196E-2",766 nM
same,potency estimated from few doses,"CLK4; compound concentrations: 100 nM and 1000 nM (sheet 'Samples'), CATDS: 0.28990629676542801",56.3 nM
same,potency estimated from few doses,DYRK1A,1760 nM
same,potency estimated from few doses,"GAK; compound concentrations: 100 nM and 1000 nM (sheet 'Samples'), CATDS: 0.20480817101344501",100 nM
same,potency estimated from few doses,JAK1,1030 nM
same,potency estimated from few doses,PI4KB,315 nM
same,potency estimated from few doses,PIK3C2B,777 nM
same,potency estimated from few doses,TNIK,784 nM
Fc1ccc(-c2nc[nH]c2-c2ccncc2)cc1 [SB-217360],potency estimated from few doses,CIT,926 nM
same,potency estimated from few doses,CSNK1A1,98 nM
same,potency estimated from few doses,CSNK1D,40.5 nM
same,potency estimated from few doses,CSNK1E,623 nM
same,potency estimated from few doses,MAPK14,445 nM
same,potency estimated from few doses,MAPK9,526 nM
same,potency estimated from few doses,MAPKAPK2,83.8 nM
same,potency estimated from few doses,PIK3CD,114 nM
same,potency estimated from few doses,PKN3,212 nM
same,potency estimated from few doses,PRKX,77.5 nM
same,potency estimated from few doses,PSMC3,1190 nM
same,potency estimated from few doses,RIPK2,99.5 nM
same,potency estimated from few doses,SIK3,1440 nM
same,potency estimated from few doses,TGFBR2,1140 nM
Nc1c(C(=O)c2cccc(C(O)CO)c2)cnn1-c1ccc(F)cc1 (centres unmarked) [RO3200567-000],potency estimated from few doses,CDK7,1730 nM
same,potency estimated from few doses,ERCC2,1710 nM
same,potency estimated from few doses,FER,1200 nM
same,potency estimated from few doses,"GAK; compound concentrations: 100 nM and 1000 nM (sheet 'Samples'), CATDS: 0.12538076296612899",1460 nM
same,potency estimated from few doses,PIK3CA,285 nM
same,potency estimated from few doses,"TNK1; compound concentrations: 100 nM and 1000 nM (sheet 'Samples'), CATDS: 0.145879794624587",1040 nM
same,potency estimated from few doses,TNK2,993 nM
COc1cc(N2CCN(C(C)C)CC2)ccc1Nc1nc(Nc2ccc(F)cc2C(=O)NC[C@@H](O)CO)c2cc[nH]c2n1 [GSK1392956A],potency estimated from few doses,CLK1; [1],415 nM
same,potency estimated from few doses,CLK2; [1],811 nM
same,potency estimated from few doses,CLK4; [1],684 nM
same,potency estimated from few doses,GAK; [1],50.4 nM
same,potency estimated from few doses,MAPK10,92.1 nM
same,potency estimated from few doses,MAPK8,140 nM
same,potency estimated from few doses,MAPK9,531 nM
same,potency estimated from few doses,PTK2B,188 nM
same,potency estimated from few doses,PTK2,370 nM
same,potency estimated from few doses,TNK1; [1],577 nM
same,potency estimated from few doses,TTK,53 nM
